# Most compounds without a hit are left out; they make up all but 6.1% or so of the library.
# D1 PAM: potentiators of human D1 dopamine receptor | AID 504651 | potentiation, % at 10 µM | HEK293 TREx D1 cells, calcium flux, dopamine EC20 potentiation | 0.036% of 360,000 active; in the data active = potentiation above about 30%; also: 0% is about no effect
# D3 ag: agonists of human D3 dopamine receptor | max activation, % | P35462 | AID 652048 | D3R DiscoveRx beta-arrestin cells, luminescence, 90 min | 0.58% of 410,000 active; in the data active = max activation above about 30%; also: 0% is about no effect
# Target sequence (P35462 whole entry, looked up): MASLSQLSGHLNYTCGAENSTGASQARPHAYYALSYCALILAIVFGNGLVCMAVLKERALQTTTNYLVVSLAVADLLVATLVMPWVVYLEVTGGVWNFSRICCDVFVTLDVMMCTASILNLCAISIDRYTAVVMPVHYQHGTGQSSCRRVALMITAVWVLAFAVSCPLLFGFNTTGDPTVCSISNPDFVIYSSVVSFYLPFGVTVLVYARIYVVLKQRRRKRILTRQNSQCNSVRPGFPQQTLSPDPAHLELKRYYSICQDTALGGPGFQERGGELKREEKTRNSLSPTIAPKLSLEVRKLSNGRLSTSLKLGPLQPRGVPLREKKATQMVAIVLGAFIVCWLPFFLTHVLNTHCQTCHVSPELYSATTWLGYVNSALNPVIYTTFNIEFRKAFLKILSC
#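 Agonist mode: compounds and dopamine controls were applied to plated cells for 90 min at 37 degrees C after an overnight attachment at 1500 cells/well. Luminescent read-out followed 30 - 60 minutes at room temperature with DiscoveRx detection reagent.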
# D1 agonist: human D1 receptor agonism | HEK293 T-REx D1 cells, calcium flux, agonist mode | 1% of 360,000 active | activation, % at 2 µM; in the data active = activation above about 30%; also: 0% is about no effect
#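 Inducible HEK293 T-REx D1 cells, force-coupled to calcium signalling, were plated at 4000 cells/well with tetracycline and held overnight at 30 C. After no-wash calcium dye loading, compound-evoked calcium rise over 180 s flagged agonists.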
# D1 antagonist: human D1 dopamine receptor antagonism. 3.2% of 360,000 active. AID 504652. HEK293 TREx D1 cells, calcium flux, dopamine EC80; hits give low values. P21728. activity change, negative = inhibition, % at 10 µM; in the data active = activity change below about -30%; also: % is scaled to controls: 0 for no effect and ±100 for the full control effect
#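 Tetracycline-induced HEK293 Trex D1 cells, force-coupled to calcium, dye-loaded; compounds added and read 180 s, then EC80 dopamine added and calcium flux tracked kinetically another 180 s.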
# D3 antag: blocks the human D3 dopamine receptor | 2.5% of 360,000 active | max response, negative = inhibition, % | D3R cells, DiscoveRx beta-arrestin luminescence, antagonist mode; hits give low values | AID 652054 | P35462; in the data active = max response below about -50%; inconclusive = no clear call, values can overlap the other calls; also: % is scaled to controls: 0 for no effect and ±100 for the full control effect
#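 Cells expressing the human receptor were seeded at 1500 cells/well, incubated overnight at 37 degrees C in 5% CO2, then exposed to library compounds with dopamine controls for 90 minutes at 37 degrees C before luminescent detection.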
# ERG-DNA inh: ERG Ets/DNA interaction inhibition | P11308 | fluorescence polarization, His-ERG Ets domain / labelled DNA | Potency, µM (doses to about 76.9 µM), inactives show at the top dose FP activity, negative = inhibition, most hits filed as inhibitors | 0.028% of 370,000 active | AID 624246; active = well fitted inhibition curve with a large enough effect in the polarisation, with a control signal flat; inconclusive = small, poorly fitted or top-dose-only effect, or effect the other way, or a change in a side signal; inactive = no such curve, though single readings can be large or run the other way; the % refers to the polarisation;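 also: polarization taken with two DNA probes labelled with fluorescein and Texas red; potency is read from the fitted curve at half-maximal effect; % of control where 0% means no effect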
#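 His-tagged ERG Ets domain (1 uM in the protein solution; 300mM KCl, 50mM Tris-HCl, 1mM EDTA, 1mM DTT, pH 7.5) received compound, then a probe mix of 5 nM fluorescein-DNA and 100nM Texas-615-DNA. Fluorescence polarization was read for both dyes.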
# Starred values were filed as active, the others as inactive; ? = inconclusive; . = not tested or not shown.
SMILES,D1 PAM,D3 ag,D1 agonist,D1 antagonist,D3 antag,ERG-DNA inh
Cc1ccccc1N1C(=O)CC(=O)N(c2ccccc2C)C1=O,-6,0,5,-3,9,6%
CCOc1ccc(NC2=NCCCS2)cc1,5,15,4,8,6,-17%
Cc1ccc(Cn2ccccc2=N)cc1,-2,10,1,2,8,13%
C[CH2][Hg][S]c1ccccc1C(=O)O,.,-41,.,.,-64*,-11%
Cc1ccc(N2C(=O)/C(=C/N3CCN(C(=O)c4ccco4)CC3)C(=O)NC2=S)cc1C,-6,10,1,-35*,4,1%
CC(N)Cc1ccc(O)cc1 (stereo unspecified),.,9,.,.,.,.
CN1CCN(c2nc(Cl)ncc2F)CC1,-11,-9,4,-32*,5,5%
O=C1NC(=O)N(c2cccc(Cl)c2)C(=O)/C1=C\c1ccc(Sc2nc3ccccc3[nH]2)o1,2,-14,63*,-5,-18,106%
CCOc1cc(CNC(C)C(O)c2ccccc2)cc(Cl)c1OCC (stereo unspecified),-5,1,39*,-6,12,-5%
COC(=O)C1=C(c2ccccc2OCc2ccccc2)C[C@@H]2CC[C@H]1N2C(=O)NCCOc1ccccc1,-6,-9,9,-31*,-5,-13%
Cc1ccsc1-c1nc(CSCC(=O)N2CCC3(CC2)OCCO3)c(C)o1,-3,18,12,-25,1,12%
COC(=O)C1=C(c2ccc(F)cc2OCc2ccccc2)C[C@@H]2CC[C@H]1N2C(=O)NCCc1ccc(F)cc1,-6,-20,5,-32*,-19,-4%
O=C(NCC1=C(c2cccc3ccccc23)C[C@@H]2CC[C@H]1N2Cc1ccco1)c1cccs1,.,-13,.,.,-51*,.
Cc1ccc2c(c1)C1CN(C)CCC1N2C(=S)Nc1cccnc1 (stereo unspecified),-9,0,0,.,-6,3%
COc1ccccc1N1CCN(Cc2cnc(-c3ccccc3)[nH]2)CC1,-11,-27,4,-15,-83*,-1%
CC1CN(CCc2ccccc2)CC(C)O1 (stereo unspecified),-4,-7,1,0,11,.
COc1ccc(CN2CCNCC2)cc1,3,5,5,-10,-7,-1%
CCN(CC)CCCNC(=O)c1c(O)c2ccccc2n(Cc2ccccc2)c1=O,-1,0,7,13,-2,2%
CC1=C(/C=C/c2ccccc2)CCN(C)C1,-4,-22,14,-1,-63*,7%
O=S1(=O)N(Cc2ccccc2)CCCN1Cc1ccc(F)cc1Cl,-3,-10,10,-44*,.,-1%
COc1cc(CN2CCCC(C(=O)c3sccc3C)C2)cc(Cl)c1O (stereo unspecified),-10,-19,1,3,-51*,-1%
CCOc1ccccc1-n1c(O)c(C=Nc2ccc(N(CC)CC)cc2)c(=O)[nH]c1=O,-1,-15,37*,10,?,-1%
CN[C@@H]1C[C@@H](c2ccc(Cl)c(Cl)c2)c2ccccc21,-2,-18,28,-51*,.,.
O=C(Nc1ccc(Cl)cc1C(=O)c1ccccc1)c1ccccc1Br,1,1,6,10,.,5%
Cc1cccc(N2CCN(CCc3ccccc3)CC2)c1C,-11,20,39*,-51*,-68*,-9%
SMILES,D1 PAM,D3 ag,D1 agonist,D1 antagonist,D3 antag,ERG-DNA inh
CC(Cc1ccccc1)[n+]1cc(/N=C(\[O-])Nc2ccccc2)on1 (stereo unspecified),-4,1,0,.,-54*,-12%
C[C@H]1CCC/C=C/[C@@H]2C[C@H](O)C[C@H]2[C@H](O)/C=C/C(=O)O1,-6,17,-1,-3,7,3%
CCOc1c(Cl)cc(CNCCc2c[nH]c3ccccc23)cc1OC,-9,-4,14,-5,-1,6%
O=c1[nH]c(=O)n(C2CCCCC2)c(O)c1/C=C/C=Nc1ccccc1,-9,0,175*,-1,1,26%
CCn1nc(-c2cccs2)nc2c(=O)n(C)c(=O)nc1-2,2,-16,2,2,-81*,?
CCOC(=O)C1CCCN(c2ccc([N+](=O)[O-])c3nonc23)C1 (stereo unspecified),15,4,752*,-29,-10,3.2µM*
CCOC(=O)CC1c2ccccc2-n2nncc2CN1Cc1ccc(OC)cc1 (stereo unspecified),.,7,.,.,-2,-4%
COC(=O)C1=C(c2ccc(OCc3ccccc3)cc2)C[C@@H]2CC[C@H]1N2C(=O)NCCN1CCOCC1,.,-5,.,.,-10,16%
Cc1ccc(NC(=O)CSc2nnc([C@@H](N)Cc3c[nH]c4ccccc34)o2)c(C)c1,-1,3,3,-2,11,-7%
COC(=O)C1=C(c2ccc(OC)c(OC)c2)C[C@@H]2CC[C@H]1N2C(=O)N1CCC(C)CC1,-1,-14,-2,.,?,-7%
Cc1ccc(S(=O)(=O)NCC2CCC(C(=O)N3CCC4(CC3)OCCO4)CC2)cc1 (stereo unspecified),-13,1,4,-55*,?,2%
CCC(=NCCN1CCCCC1)c1c(O)n(C)c(=O)n(C)c1=O,-3,2,1,-2,-13,-5%
CCCCc1ccc2[nH]cc(CCN)c2c1,2,65*,90*,5,-1,.
N#Cc1nn(-c2c(Cl)cc(C(F)(F)F)cc2Cl)c(N)c1S(=O)C(F)(F)F (stereo unspecified),.,14,.,.,.,.
COc1cc(/C=C/C(=O)c2c(O)n(CCc3ccccc3)c(=O)[nH]c2=O)ccc1O,0,0,42*,9,-16,-3%
NCCc1c[nH]c2ccccc12,0,-38,-1,3,?,11%
CCCN(CCC)C1CCc2ccc(O)cc2C1 (stereo unspecified),-5,122*,-2,-61*,.,?
CC(=O)C1CCC2C3CCC4CC(O)CCC4(C)C3C(=O)CC12C (stereo unspecified),.,-3,.,.,-24,6%
COc1ccc(OC)c([C@@H](O)[C@H](C)NC(C)(C)C)c1,7,14,2,5,19,8%
O=C1NC(=O)C(=Cc2ccc(Oc3ccc([N+](=O)[O-])cc3)cc2)C(=O)N1,10,-5,3,-36*,-23,-2%
O=C(Cc1ccc([N+](=O)[O-])cc1)N1CCN(Cc2ccc3c(c2)OCO3)CC1,1,3,3,-36*,12,9%
CSc1nc(N2CCN(C)CC2)c2ccccc2n1,3,-10,1,2,-16,3%
CCOC(=O)[C@]12Cc3cc(C)ccc3[C@H]1N(C1CCCCC1)C(=O)c1cc(OC)ccc12,.,-10,.,.,-64*,.
Cn1c(O)c(C=NCCN2CCOCC2)c(=O)n(C)c1=S,2,4,2,-8,2,-6%

# Assay outcomes from PubChem BioAssay.
